TDP1 cell noCPT: qHTS for Inhibitors of human tyrosyl-DNA phosphodiesterase 1 (TDP1): qHTS in cells in absence of CPT. DT40 Tdp1-/- hTDP1 cells, no CPT, ATP luminescence, 48 h. Potency, µM (series often up to 46.2 µM), actives largely listed as inhibitors. 420,000 tested, 15% active. AID 686978, 2013; note: nearly all actives have a fitted effect of over 55% in size
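Growth kinetics read by CellTiter-Glo luminescence after ≥48 hr at 37 °C. Cells: DT40 Tdp1-/- stably carrying human TDP1, 400 per well, compound exposure in the absence of CPT (DMSO vehicle).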
TDP1 inh: blocks human tyrosyl-DNA phosphodiesterase 1 | Q9NUW8 | recombinant TDP1, AlphaScreen DNA substrate cleavage | Potency, µM (top dose mostly 130 µM), usual class: inhibitors | 350,000 tested, 0.28% active | AID 485290; note: nearly all actives have a fitted effect of over 40% in size
Target sequence (Q9NUW8 whole entry, looked up): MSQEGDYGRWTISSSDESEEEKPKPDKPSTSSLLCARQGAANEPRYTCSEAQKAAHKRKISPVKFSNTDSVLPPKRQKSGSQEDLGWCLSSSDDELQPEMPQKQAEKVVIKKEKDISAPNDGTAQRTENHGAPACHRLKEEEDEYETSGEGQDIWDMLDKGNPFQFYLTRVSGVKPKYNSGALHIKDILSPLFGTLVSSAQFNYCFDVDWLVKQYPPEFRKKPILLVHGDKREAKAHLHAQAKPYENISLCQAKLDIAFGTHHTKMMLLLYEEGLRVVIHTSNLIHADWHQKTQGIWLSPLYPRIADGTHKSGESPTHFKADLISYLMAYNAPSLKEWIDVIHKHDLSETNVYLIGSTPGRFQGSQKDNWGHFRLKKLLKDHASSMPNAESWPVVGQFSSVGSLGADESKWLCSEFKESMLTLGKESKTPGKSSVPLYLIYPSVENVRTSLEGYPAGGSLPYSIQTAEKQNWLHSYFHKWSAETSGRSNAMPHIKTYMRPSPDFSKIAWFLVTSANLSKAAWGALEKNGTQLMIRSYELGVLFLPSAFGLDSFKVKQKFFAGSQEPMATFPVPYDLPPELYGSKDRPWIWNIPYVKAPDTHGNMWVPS
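E. coli-derived human Tdp1, 1 nM final. Cpd preinc 15 min RT; substrate 15 nM final, 5 min RT; AS bead mix 10 ug/ml final, 10 min RT. Signal loss = tyrosine-FITC cleavage. No-enzyme wells = max signal.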
HepG2 viability: HepG2 cytotoxicity, counter-screen for TGF-b inhibitors; 410,000 tested, 0.76% active; HepG2 CAGA-GFP viability, ATP luminescence, 18 h; Potency, µM (top dose mostly 46.1 µM), usual class: cytotoxic; AID 588856
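CellTiter-Glo luminescence gave cytotoxicity after 18 hours at 37 degrees C. The cells were HepG2 CAGA-GFP in 1% FBS DMEM, stimulated with 500 pg/mL TGF-beta after compound addition. %Activity was normalised to no-cell wells (complete cell-killing) and DMSO (no toxicity), and curves were fitted and classified.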
IL1B secr inh: inflammasome signaling inhibition, IL-1 beta readout. THP-1 LPS/ATP IL-1B secretion, AlphaLISA, 16 h; active compounds read low. activity change, % at 57.5 µM. 360,000 tested, 4.7% active. AID 743279; in the data active = activity change below about -50%; inconclusive = mostly about -30% to -49%
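THP-1 cells pretreated 1 hr with compounds (up to 57.5 uM final), then stimulated with LPS (250 ng/mL final) plus ATP (1.25 mM final); secreted IL-1B measured by AlphaLISA after 16 hr, decreased signal indicating inhibition.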
TGFb inhibitor: inhibitors of TGF-b signaling; HepG2 CAGA-GFP TGF-b/SMAD3 reporter, GFP fluorescence, 18 h; TGF-beta stimulated, 500 pg/mL final; Potency, µM (top dose mostly 46.1 µM), usual class: inhibitors; 410,000 tested, 1.2% active; note: nearly all actives have a fitted effect of over 65% in size
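Read-out: total well GFP (ex488/em500-530) summed from mean per-cell fluorescence. Cells: HEPG2 CAGA-GFP, 1% FBS DMEM, 18 h at 37 degrees C with 500 pg/mL final TGF-beta. Unstimulated wells served as the full-inhibition control; stimulated DMSO wells = 0%.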
DT40 TDP1 CPT: DT40-hTDP1 cell growth loss with CPT; chicken DT40 Tdp1-/-;hTDP1 cells + 20 nM CPT, ATP luminescence, 48 h; AID 686979; Potency, µM (titrated, usually from 46.2 µM), usual class: inhibitors; 420,000 tested, 12% active; note: nearly all actives have a fitted effect of over 55% in size
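Chicken DT40 Tdp1-/- cells stably complemented with human TDP1 were seeded at 400 cells/well in medium containing 20 nM camptothecin, exposed to pin-transferred compounds, and grown at 37 °C for at least 48 hr. Viability was read as ATP luminescence.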
Numbers stand for hits; 0 = inactive; ? = inconclusive; - = not tested or not shown; [ ] = remark or other dose. Shown are actives, neighbours in structure and some others; about 18% of the full set was active somewhere. Unless noted, calls come from the whole dose curve; as a rule, active = well fitted curve in the direction sought with a large enough effect; inconclusive = small, poorly fitted or top-dose-only effect, or another doubt; inactive = no such curve, though single readings can be large; an effect the other way counts as inactive or inconclusive.

SMILES	TDP1 cell noCPT	TDP1 inh	HepG2 viability	IL1B secr inh	TGFb inhibitor	DT40 TDP1 CPT
COCCn1c(=S)[nH]c2cc(C(=O)N3CCc4ccccc4C3)ccc2c1=O	0	0	0	0	0	0
Oc1c(C(c2cccs2)N2CCN(c3cccc(Cl)c3)CC2)sc2ncnn12 (stereo not given)	23.1µM	0	0	?	0	?
Cc1cc(C)cc(NC(=O)CSCc2nc3c(nnn3Cc3ccc(F)cc3)c(=O)[nH]2)c1	0	-	0	0	0	0
Cc1nn2c(-c3cccnc3)ccnc2c1-c1ccccc1	23µM	0	0	0	0	?
O=C(O)c1ccc2c(c1)C(=O)N([C@H](Cc1cccc3ccccc13)C(=O)O)C2=O	-	0	0	-	0	-
CCc1cnc2c(c1SCC(=O)NCc1ccc(C)cc1)c(=O)n(C)c(=O)n2C	?	0	0	-	0	?
CC1(C)C(=O)Nc2ccccc2N1C(=O)CSc1nc(-c2ccccc2)cs1	15µM	0	0	?	0	?
CN(C)CCC(c1ccc(Cl)cc1)c1ccccn1 (stereo not given)	0	0	0	0	0	0
CCCN1C(=O)c2[nH]nc(-c3ccccc3O)c2C1c1ccc(OCc2ccccc2)c(OCC)c1 (stereo not given)	16µM	0	0	-	?	23µM
CCN(Cc1ccccc1)C(=O)c1oc2ccc(S(=O)(=O)N3CCOCC3)cc2c1C	0	0	0	-53	0	?
CN(C)S(=O)(=O)c1cccc(C(=O)NCCNC(=O)c2cccc(S(=O)(=O)N(C)C)c2)c1	0	-	0	0	0	0
Clc1ccc(CN(Cc2ccccc2)C(c2cccs2)c2nnnn2C2CCCC2)cc1 (stereo not given)	14.6µM	0	0	0	0	14.6µM
CCn1nc(C(=O)NCc2nnc3ccccn23)c2ccccc2c1=O	0	0	0	0	0	0
O=[N+]([O-])c1ccc(C=C2c3ccccc3-c3ccccc32)cc1	17.8µM	-	0	-	?	0
Cn1c(=O)c2c(nc(NCc3ccco3)n2C/C=C/c2ccccc2)n(C)c1=O	0.65µM	0	0	-62	4µM	1.5µM
CC(C)c1ccc(OCC(=O)Nc2ccc(OC(F)(F)F)cc2)cc1	0	0	0	0	0	0
CC1(C)CC(=O)C(C2C3=C(CC(C)(C)CC3=O)Oc3c(Br)cc(Br)cc32)=C(O)C1 (stereo not given)	18.4µM	-	0	0	0	?
CC(=O)N1c2ccc(S(=O)(=O)NCC3CCC(C(=O)NC(C)(C)C)CC3)cc2CC1C (stereo not given)	?	0	0	-	0	?
NS(=O)(=O)c1ccc2c(c1)C(=NO)c1cc(S(N)(=O)=O)ccc1-2	0	-	0	0	0	0
Cc1cccc(CCNC(=O)C2CCN(c3ncnc4c3nc3n4CCCCC3)CC2)c1	0	0	0	-	0	0
CC(C)CN(C(=O)COc1ccccc1C(=O)NCc1ccccc1)C1CCS(=O)(=O)C1 (stereo not given)	0	-	0	0	0	0
Cc1cc(C(=O)N2CCCC(Nc3ccc(F)cc3)C2)n(C)n1 (stereo not given)	0	0	0	0	0	0
O=C(N/N=C/c1cccc([N+](=O)[O-])c1)C1COc2ccccc2O1 (stereo not given)	0	0	0	0	0	0
COc1ccc(N2CCN(c3cc(C)nc4nc(-c5ccc(C)cc5)nn34)CC2)cc1	0	0[12.3 µM]	0	-	0	0
COc1ccc2c(c1)C1C=CCC1C(c1cc3c(cc1Br)OCO3)N2 (stereo not given)	18.4µM	0	0	0	0	?
O=C(Cc1ccc(Cl)cc1)Nc1ccc(-c2cc3ccccc3oc2=O)c(Cl)c1	2.9µM	0	0	0	?	5.2µM
CCOC(=O)C1=CCC(c2ccc(CC)cc2)N(S(=O)(=O)c2ccc(C)cc2)C1 (stereo not given)	9.2µM	-	0	0	0	23µM
